# Experimental data reported in PubChem BioAssay (NCI).
# This is part of a sample that, as a whole, favours compounds with a hit. Of some 79,000 tested, about 15% had one in any assay. Values without a mark were called inactive. Active and inactive are the calls of the source. No stated cut-off is given here; in the data, active means growth inhibition above about 70%; inactive means the rest.
# Key:
# [1] = NCI Yeast Anticancer Drug Screen. Data for the rad50 strain (AID 155);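 further: 0% = growth of vehicle-only cultures of the same strain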; conditions: S. cerevisiae rad50 strain growth inhibition; at 50.0 µM; stronger effect = higher value
# Procedure, shortened: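 Readout: growth inhibition relative to vehicle-treated cultures. Compound exposure was carried out in a genetically defined yeast strain deficient in DNA damage repair.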
# [2] = NCI Yeast Anticancer Drug Screen. Data for the mec2-1 strain (AID 157); conditions: S. cerevisiae mec2-1 strain, at 50.0 µM, stronger effect = higher value
# Procedure, shortened: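 Strain: mec2-1 (DNA repair/cell cycle alteration). Compound exposure, then growth measured; inhibition expressed relative to vehicle.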
# [3] = NCI Yeast Anticancer Drug Screen. Data for the sgs1 mgt1 strain (AID 161);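 further: 0% = growth of cultures given vehicle only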; conditions: S. cerevisiae sgs1 mgt1 strain, at 50.0 µM, stronger effect = higher value
# Procedure, shortened: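 Inhibition of yeast growth, normalised to vehicle-treated controls, is reported for a strain bearing genetic alterations in DNA damage repair.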
# [4] = NCI Yeast Anticancer Drug Screen. Data for the cln2 rad14 strain (AID 165);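 further: 0% = growth equal to vehicle treated cultures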; conditions: S. cerevisiae cln2 rad14 strain, at 50.0 µM, stronger effect = higher value
# Procedure, shortened: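 Compounds are applied to the cln2 rad14 yeast strain, and growth is then compared with that of vehicle-treated cultures to give inhibition.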
# [5] = NCI Yeast Anticancer Drug Screen. Data for the bub3 strain (AID 167); conditions: S. cerevisiae bub3 mutant strain, at 50.0 µM, stronger effect = higher value
# Procedure, shortened: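 Readout: yeast growth inhibition, expressed relative to vehicle-only wells. The test organism is a mutant strain from a panel with lesions in DNA repair or checkpoint genes.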
# [6] = NCI Yeast Anticancer Drug Screen. Data for the mlh1 rad18 strain (AID 175); conditions: S. cerevisiae mlh1 rad18 strain growth inhibition; at 50.0 µM; stronger effect = higher value
# Procedure, shortened: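 Read-out is yeast growth inhibition, calculated against vehicle-only controls. The compound was applied to a strain engineered with DNA damage repair alterations.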
Structure (SMILES),growth inhibition [1],growth inhibition [2],growth inhibition [3],growth inhibition [4],growth inhibition [5],growth inhibition [6]
Cc1c2c(cc3c1[nH]c1ccccc13)C(c1ccc(F)cc1)=NCC2,-1.8%,5.55%,1.85%,-51%,-0.6%,-2.45%
COc1ccc(C2=C(OC(=O)N(C)C)c3cccn3-c3cc(Cl)ccc3S2)cc1,-7.3%,2%,1.7%,-1.85%,-0.1%,-5.95%
CC1(C)CCc2cc3c(cc2O1)OC(C)(C)CC3=O,9.05%,8.75%,-15.9%,22.4%,-1.45%,-17.4%
C(=N\N1CCN(/N=C/c2ccc(OCc3ccccc3)cc2)CC1)/c1ccc(OCc2ccccc2)cc1,-12.6%,-3.95%,7.65%,-19.4%,0.2%,-16.8%
CN(Nc1c([N+](=O)[O-])cc([N+](=O)[O-])cc1[N+](=O)[O-])c1ccc2ccccc2c1,14.2%,7.3%,21.4%,24.2%,7.2%,8.35%
CCOC(=O)CCCC(=O)N(CC(=O)OCC)Cc1ccccc1,2.6%,12.1%,13.2%,-4.9%,5%,-5.85%
CCOC(=O)CCC(N)C(N)=O (stereo unspecified),28.2%,-6.45%,16%,8.65%,11.4%,23.9%
COC1OC(COC(=O)c2ccc([N+](=O)[O-])cc2)C(O)C1SC#N (stereo unspecified),43.5%,-2.3%,41.3%,-10.1%,13.2%,42.8%
CSc1nc(C)c(Br)c(=O)n1C1OC(COC(C)=O)C(OC(C)=O)C(OC(C)=O)C1OC(C)=O (stereo unspecified),-1.2%,-7.5%,-13.1%,22.2%,-19.9%,1.35%
CC(=O)Nc1ccc2c(c1)C(=O)c1ccccc1-2,64.1%,16.1%,30.2%,26.3%,-16.8%,31.4%
NC(Cc1ccc(OC(c2ccccc2)(c2ccccc2)c2ccccc2)cc1)C(=O)O (stereo unspecified),-23.6%,-9.5%,0.75%,-18.4%,-6.1%,-12.2%
CC(C)=CC1C(C(=O)SCc2cc3c(cc2Br)OCO3)C1(C)C (stereo unspecified),0.95%,-6.05%,-10.2%,6.25%,5.6%,6.5%
CN(C)CCOc1c(Cc2ccccc2)ccc2cccnc12,-1.65%,5.15%,3.05%,-2.9%,1%,5.05%
CCOC(=O)N1c2ccccc2OC1C#N (stereo unspecified),-17.3%,1.3%,-4.4%,-33.1%,51.3%,13.5%
O=C(O)c1cccc(Cl)c1-c1c(Cl)cccc1C(=O)O,4.65%,-0.95%,17.8%,11.8%,17.3%,-8.45%
CCCC(CC)=C(c1ccc(OC(C)=O)cc1)c1ccc(OC(C)=O)cc1,44.4%,24.3%,51.5%,38.9%,31%,54.7%
O=c1oc2ccc3ccccc3c2c(-c2ccc(O)cc2)c1-c1ccccc1,98.7% (active),98.5% (active),98.9% (active),97.2% (active),98.2% (active),98.7% (active)
O=C(COc1ccc(Cl)cc1Cl)Nc1ccc2ccccc2c1S(=O)(=O)O,6.45%,2.2%,12.5%,-5.95%,8.4%,3.6%
CC1(O)/C=C\C=C(\CO)C2CC(C)(C)C2(O)CC1 (stereo unspecified),-29.9%,-40%,-43.1%,-4.5%,-46%,-29.8%
CNC(C#N)c1ccc(OC)cc1 (stereo unspecified),3.55%,17.9%,-26.9%,-17.4%,-9.75%,-28.4%
CSc1nc2c(c(=O)n1C)N=C(c1ccc([N+](=O)[O-])cc1)CC(c1ccccc1)N2 (stereo unspecified),6.8%,3.1%,17.8%,10.7%,18.1%,-16.2%

Structure (SMILES),growth inhibition [1],growth inhibition [2],growth inhibition [3],growth inhibition [4],growth inhibition [5],growth inhibition [6]
O=c1[nH]nc(-c2ccccc2)n1/N=C/c1c(O)ccc2ccccc12,8.15%,17.9%,9.15%,13.3%,15.4%,24.6%
O=C(O)CCc1nc[nH]c1[N+](=O)[O-],-33.3%,-10.6%,-7.55%,-44.9%,11.1%,8.1%
CC12C=C[C@]3(CC[C@@H]4[C@@](C)(CO)CCC[C@]4(C)C3CC1)C2 (stereo partly specified),13.4%,-2.7%,12.9%,8.25%,15.3%,7.6%
Nc1ncc2[nH]c(I)nc2n1,16.9%,19.9%,0.65%,0.7%,40.2%,26.4%
NC(CCCCNC(=O)OCc1ccccc1)C(=O)OCc1ccccc1 (stereo unspecified),-15.2%,-20.4%,-9.7%,15.6%,-0.75%,-18.5%
CCCCCCCCCCCCSC(=O)Nc1ccc(C(=O)OCC)cc1,24.9%,3.3%,12.7%,-39.2%,-2.55%,20.9%
CC1(C)CS(=O)(=O)C(=O)N1CCC(=O)O,9.8%,15.4%,7.8%,3.85%,6.45%,24.9%
N#CCCCCCCCCCC#N,-18.9%,-36%,-47.4%,25.9%,-52.5%,11.4%
CC(C)c1ccc2c(c1)CCC1C2(C)CCCC1(C)C(O)c1ccccc1 (stereo unspecified),9.45%,-6.65%,8.6%,-17.1%,8.05%,32.1%
[N-]=[N+]=NC(=O)c1cccc2c1Cc1ccccc1-2,8.85%,0.75%,-4.05%,-40.9%,-11.5%,-0.4%
O=C(O)c1ccc(S(=O)(=O)c2cccc(Cl)c2)cc1,0.85%,7.8%,8.65%,-18.7%,-16.1%,6.45%
COc1cc(-c2cc(=O)c3cc4c(=O)cc(-c5cc(OC)c(OC)c(OC)c5)oc4cc3o2)cc(OC)c1OC,-11.2%,1.25%,11.2%,-75%,-7.7%,-5%
OC1CCC(O)[C@H]2[C@@H]1[C@@H]1S[C@H]2c2ccccc21 (stereo partly specified),-2.55%,-14.8%,-22.4%,1.7%,-10.3%,-1.85%
Cc1ccc(-c2cc(C(=O)NN)c(C#N)c(=O)[nH]2)cc1,11.4%,0.55%,-0.85%,15.1%,-13.2%,26.1%
O=C(NC(=S)c1ccco1)NS(=O)(=O)c1ccc(Cl)cc1,8.35%,7.05%,12.2%,16.2%,20.4%,29.4%
N#CC1=CCc2ccccc2N1C(=O)Oc1ccccc1,58.5%,12.7%,50%,19.4%,64.6%,47.2%
CC(=O)CC(=O)CC(C)C.CC(=O)CC(=O)CC(C)C.[Cu],17.2%,17.5%,6.25%,-16.1%,-3.2%,37.7%
N#CC(C#N)=C1C=Cc2ccccc2O1,27.9%,-1.35%,0.9%,5.15%,-1.4%,43.9%
Cc1cccc(Nc2c(C(=O)O)cnc3cc4c(cc23)OCO4)c1,-3.4%,-4.85%,3.45%,-49.8%,-5.85%,-6.1%
CC(C)(C)C(=O)CC(=O)C(C)(C)C.[Cu],-10.2%,-9.35%,-4.2%,-56.6%,-26.4%,9.05%
